Screening results as filed in PubChem BioAssay.
PTHR1 agonist: PTHR1 (human) receptor agonism; Potency, µM (top dose mostly 115 µM), hits mostly activators; Q03431; HEK293 GP2 PTHR1 cells, GloSensor cAMP luminescence, 1 h; 0.075% of 410,000 active; further: nearly all actives have a fitted effect of over 55% in size
Target sequence (Q03431 whole entry, looked up): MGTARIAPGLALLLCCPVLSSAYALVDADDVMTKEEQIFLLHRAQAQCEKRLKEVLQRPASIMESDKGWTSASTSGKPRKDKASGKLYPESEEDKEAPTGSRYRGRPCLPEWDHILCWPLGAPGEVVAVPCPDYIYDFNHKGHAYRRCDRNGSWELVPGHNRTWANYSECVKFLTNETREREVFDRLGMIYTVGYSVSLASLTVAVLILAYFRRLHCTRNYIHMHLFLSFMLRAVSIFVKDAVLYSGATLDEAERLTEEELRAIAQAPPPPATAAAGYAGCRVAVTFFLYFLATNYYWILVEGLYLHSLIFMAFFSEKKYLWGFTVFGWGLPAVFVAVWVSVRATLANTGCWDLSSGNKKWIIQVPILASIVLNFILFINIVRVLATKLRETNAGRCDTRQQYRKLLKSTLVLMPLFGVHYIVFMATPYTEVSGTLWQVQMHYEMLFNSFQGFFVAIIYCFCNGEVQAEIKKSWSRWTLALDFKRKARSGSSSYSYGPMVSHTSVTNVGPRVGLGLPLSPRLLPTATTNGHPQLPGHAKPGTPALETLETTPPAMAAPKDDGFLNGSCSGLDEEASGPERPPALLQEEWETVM
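HEK-293-derived GP2 cells expressing PTHR1 and a GloSensor cAMP reporter, 3,000/well, plated overnight, given luciferin plus IBMX (each 0.5 mM as added) for 1 h at 37 °C, then compound for 1 h at 37 °C. Luminescence was read after 15 min at room temperature.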
GLP1R cytotox: cytotoxicity counter-screen for GLP-1 receptor inverse agonists. HEK293 cAMP-luciferase reporter cells, luminescence, 24 h. 0.13% of 410,000 active. Potency, µM (titrated, usually from 38.3 µM), actives largely listed as inhibitors;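 further: loss of luciferase light is scored as toxicity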
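Luminescence readout: signal drop marks cytotoxicity. Plated cells grew 12 h at 37 °C, 5% CO2, received 23 nL compound for 24 h, then got luciferase reagent, read after 12 min at RT.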
GLP-1R inv ag: GLP-1 receptor (human) inverse agonism; HEK293 GLP-1R CRE-luciferase, luminescence, 24 h; GLP-1R form is constitutively active; Potency, µM (series often up to 38.3 µM), hits mostly inhibitors; 1.6% of 410,000 active; further: nearly all actives have a fitted effect of over 55% in size
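Constitutively active GLP-1R drives a cAMP-responsive luciferase in stably transfected HEK293 cells; test compounds are added after overnight (12 h) attachment and left 24 hr, and signal loss in luminescence marks inhibition.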
GLP-1R agonist: activates the human GLP-1 receptor; HEK293 GLP-1R CRE-luciferase, luminescence, 4-6 h; cells express a hypersensitive GLP-1R form; AID 624172; P43220; 0.007% of 380,000 active; Potency, µM (titrated, usually from 45.6 µM), usual class: activators
A number is an active result; n = inactive; u = inconclusive; x = no result shown. This is a sample that favours compounds with a hit; in the whole collection about 1.7% have one here. The call rests on the fitted dose curve; in most records, active means well fitted curve in the direction sought with a large enough effect; inconclusive means small, poorly fitted or top-dose-only effect, or another doubt; inactive means no such curve, though single readings can be large; an effect the other way counts as inactive or inconclusive.

SMILES	PTHR1 agonist	GLP1R cytotox	GLP-1R inv ag	GLP-1R agonist
COc1cc(CNC2CCCC2)cc(Cl)c1OCc1ccccc1Cl	n	u	8.9µM	n
CCOc1ccc(C(C(=O)NCC2CCCO2)N(CCc2cccc(C)c2)C(=O)c2snc(C(N)=O)c2N)cc1 (configuration not stated)	n	u	7.94µM	n
CCNC(=O)C1Cc2ccccc2CN1S(=O)(=O)c1ccc(F)cc1 (configuration not stated)	n	n	n	n
O=C(CCN1C(=O)NC2(CCCC2)C1=O)Nc1ccc(Sc2ccc(Br)cc2)cc1	n	n	11.2µM	n
COc1ccccc1N(Cc1ccccc1)S(=O)(=O)c1cccc(C(=O)O)c1	n	n	n	n
O=c1oc2ccccc2n1CCn1c2ccccc2c2nc3ccccc3nc21	n	n	n	n
CCCCN(CCCC)/C(N)=N/c1nc(C)cc(C)n1	n	u	3.98µM	n
COc1ccc2nc(C)cc(Nc3ccc(N4CCN(C)CC4)cc3)c2c1	n	u	5.62µM	n
COC(=O)c1cccc(Nc2c3c(nc4ccccc24)CCC3)c1	n	u	7.94µM	n
COc1cccc(OCC(=O)N(Cc2nc(-c3ccc(Cl)cc3)no2)C(C)C)c1	n	n	u	n
CCOc1ccc(C(O)(CCC(C)C)C(CN2CCOCC2)c2ccccc2)cc1 (configuration not stated)	n	u	3.2µM	n
O=C1[C@H]2[C@@H](c3ccc(C(F)(F)F)cc3)N[C@]3(CCCN(Cc4ccc(F)cc4)C3=O)[C@H]2C(=O)N1Cc1ccccc1	n	u	8.9µM	n
O=C(c1ccco1)c1cn(CCOc2ccc(Cl)cc2)c2ccccc12	n	n	n	x
CCN(CC)CCN1C(=O)c2ccccc2NC1c1ccc(Br)cc1 (configuration not stated)	n	n	10µM	n
O=C(CSc1nnc(CNc2ccc(F)cc2)o1)c1ccccc1	n	n	u	n
O=C(CN1CCCCC1)N1c2ccccc2Oc2ccccc21	n	n	u	n
O=C(CC1Sc2ccccc2NC1=O)NNc1cccc(Cl)c1Cl (configuration not stated)	n	n	2µM	n
OCCNc1nc(Nc2ccccc2)nc2ccccc12	n	n	7.1µM	n
Cc1cccc(N(C)c2nc3ccccc3c3nnc(C)n23)c1	n	n	n	x
COc1cccc(NC(=O)Nc2ccc(C(C)(C)C)cc2)c1	n	n	6.3µM	n
CNC1C(O)C(OC2C(NC(=O)C(O)CN)CC(N)C(OC3OC(CN)C(O)C(O)C3O)C2O)OCC1(C)O (configuration not stated)	x	x	x	n
Nc1nc(NC2CC2)c2ncn([C@H]3C=C[C@@H](CO)C3)c2n1	x	x	x	n
CC(C)Cc1ccc(CN2CCCC(NC(=O)c3ccoc3)C2)cc1 (configuration not stated)	n	u	8.9µM	n
CC(NC(=O)c1cc(COc2ccc3ncccc3c2)on1)c1ccc(F)cc1 (configuration not stated)	n	n	1.78µM	n
O=C(CSc1ncccn1)N1CCCCCC1	n	n	n	n
SMILES	PTHR1 agonist	GLP1R cytotox	GLP-1R inv ag	GLP-1R agonist
COc1ccc(C(=O)NC(C(=O)N2CCN(C/C=C/c3ccccc3)CC2)C(C)C)cc1 (configuration not stated)	n	n	n	n
CC(=O)CC(=O)Nc1ccc(Nc2ccccc2)cc1	n	n	u	n
CCOC(=O)c1ccc(N2C(=O)c3n[nH]c(-c4ccco4)c3C2c2ccc(OCC)cc2)cc1 (configuration not stated)	n	n	11.2µM	x
O=C(CSc1nnc(-c2ccc(Cl)cc2)n1Cc1ccco1)Nc1ccc2c(c1)OCCO2	n	n	u	n
Cc1ccc(Cc2c(-c3ccc(C)cc3)nc3ccc(Cl)cn23)cc1	n	n	10µM	n
COCCCNC(=S)N/N=C/c1ccc(O)cc1O	n	n	n	n
N#Cc1ccc(OCC(O)CN2CCN(C(c3ccccc3)c3ccccc3)CC2)cc1 (configuration not stated)	n	n	7.1µM	n
Cc1ccc2[nH]c(O)c(N=NC(=O)C3CC3c3ccccc3)c2c1Br (configuration not stated)	n	n	n	n
Cc1ccc(C)c(NS(=O)(=O)c2cc(C(=O)Nc3ccccc3-c3ccccc3)ccc2Cl)c1	n	n	u	n
C[C@H](CO)N1C[C@H](C)[C@H](CN(C)Cc2ccccc2)Oc2ccc(NC(=O)Nc3ccc(F)cc3)cc2C1=O	n	n	11.2µM	n
CC(C)(C)OC(=O)N(CCc1ccccc1)Cc1cccc(OCc2cccc(NC(=O)C3CCCC3)c2)c1	n	n	10µM	n
CCOc1ccc(/C=C/C(O)=C2/C(=O)NC3(C)CC2c2ccccc2O3)cc1OC (configuration not stated)	n	n	u	n
Cc1cccc(COC[C@H](Cc2ccccc2)N2CCN(C(=O)c3ccc(C(F)(F)F)cc3)CCC2=O)c1	n	n	u	n
COC(=O)[C@@H]1C[C@]2(OC(=O)c3ccccc3)C=CC(=O)C[C@@H]2N1C(=O)OCc1ccccc1	n	n	7.08µM	n
CC(=O)c1ccc(OCCCC(=O)NNC(=O)c2ccccn2)cc1	n	n	n	n
N#Cc1nc(-c2ccc(F)cc2)oc1N1CCC(C(N)=O)CC1	n	n	n	n
CS(=O)(=O)c1ccc(-c2cccc(NC(=O)c3ccco3)c2)nn1	n	n	n	n
O=C(CCl)N1N=C(c2ccco2)CC1c1cccs1 (configuration not stated)	n	u	n	n
COC(CNC(=O)C1CCCN1C(=O)OCc1ccccc1)OC (configuration not stated)	n	n	n	n
Cc1cc(NC(=O)CON=C(N)CC(=O)Nc2ccccc2Cl)ccc1Br	n	n	10µM	n
c1ccc(CNc2nc(N3CCN(Cc4ccccc4)CC3)nc3ccccc23)cc1	n	n	4µM	n
CC1(C)C([N+](=O)[O-])C(c2ccc(Cl)cc2)NC(c2ccc(Cl)cc2)C1[N+](=O)[O-] (configuration not stated)	n	n	10µM	n
COc1cc(Cl)c(C)cc1Nc1c2c(nc3ccccc13)CCC2	n	u	11.2µM	x
COc1cc(/C=C(\NC(C)=O)C(=O)Nc2cccc(O)c2)ccc1OC(C)=O	n	n	n	n
OC(COc1cccc2ccccc12)CN1CCN(c2ccccc2Cl)CC1 (configuration not stated)	n	u	u	n
Cc1cccc(CC(C)NC(=O)c2cc(COc3ccc(C)c(C)c3)on2)n1 (configuration not stated)	n	n	10µM	n
Cc1cc(C)c2ccc(N)nc2c1O	n	u	12.6µM	n
